Where “and” joins values, the source holds several entries; their conditions need not be identical. Equal entries are not always repeated. Among all 5,500 compounds or so, about 2,000 (36%) were called active. Roughly 18% stayed inconclusive and do not appear here. No stated cut-off is given here; in the data, active means normalized growth mostly below about 0.91 (no sharp cut-off); inconclusive means no clear call, values can overlap the other calls; inactive means mostly above about 0.92. This is one part of the list.
Test: chemical genetic growth profiling, strain panel (AID 1159580);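 further: tested at 20 µM; growth read once vehicle control cultures reached saturation at 30 °C; 1 = growth at the plate median or of vehicle wells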
Conditions: S. cerevisiae deletion strains, growth OD

Measured: normalized growth

C[C@@H]1CC[C@H]2C(C)(C)C3CC12CC[C@@]3(C)O (stereo partly specified)
inactive: locus YAL021C, strain ccr4, stronger effect = lower value 0.942 | locus YAL026C, strain drs2, stronger effect = lower value 0.918 | locus YBR021W, strain FUR4, stronger effect = lower value 0.935 | locus YBR171W, strain sec66, stronger effect = lower value 0.962 | locus YBR229C, strain ROT2, stronger effect = lower value 1.02 | locus YCL029C, strain bik1, stronger effect = lower value 1.01 | locus YCL061C, strain MRC1, stronger effect = lower value 0.952 | locus YCL069W, strain vba3, stronger effect = lower value 0.977 | locus YCR088W, strain abp1, stronger effect = lower value 0.976 | locus YDL035C, strain GPR1, stronger effect = lower value 0.979 | locus YDL040C, strain nat1, stronger effect = lower value 0.952 | locus YDL074C, strain BRE1, stronger effect = lower value 0.913 | locus YDL101C, strain DUN1, stronger effect = lower value 0.988 | locus YDL185W, strain tfp1, stronger effect = lower value 0.99 | locus YDR001C, strain nth1, stronger effect = lower value 1.01 | locus YDR101C, strain arx1, stronger effect = lower value 0.939 | locus YDR150W, strain NUM1, stronger effect = lower value 1.02 | locus YDR162C, strain NBP2, stronger effect = lower value 1 | locus YDR318W, strain mcm21, stronger effect = lower value 0.95 | locus YDR334W, strain swr1, stronger effect = lower value 1 | locus YDR335W, strain msn5, stronger effect = lower value 0.928 | locus YDR388W, stronger effect = lower value 0.969 | locus YDR502C, strain sam2, stronger effect = lower value 0.924 | locus YEL037C, strain rad23, stronger effect = lower value 0.973 | locus YER110C, stronger effect = lower value 0.984 | locus YER167W, strain BCK2, stronger effect = lower value 0.948 | locus YGL078C, strain dbp3, stronger effect = lower value 0.955 | locus YGL167C, strain pmr1, stronger effect = lower value 1.01 | locus YGL227W, strain vid30, stronger effect = lower value 0.969 | locus YGL248W, strain PDE1, stronger effect = lower value 0.968 | locus YGR135W, strain pre9, stronger effect = lower value 0.922 | locus YGR252W, strain gcn5, stronger effect = lower value 0.97 | locus YHR013C, strain ard1, stronger effect = lower value 0.961 | locus YHR030C, strain SLT2, stronger effect = lower value 0.93 and 0.993 | locus YHR079C, strain IRE1 (second series), stronger effect = lower value 1.02 | locus YHR079C, strain IRE1, stronger effect = lower value 0.99 | locus YHR094C, strain hxt1, stronger effect = lower value 0.992 | locus YHR129C, strain ARP1, stronger effect = lower value 0.968 | locus YHR200W, strain rpn10, stronger effect = lower value 0.941 | locus YIL066C, strain RNR3, stronger effect = lower value 0.937 | locus YIL073C, strain SPO22, stronger effect = lower value 0.974 | locus YIL125W, strain kgd1, stronger effect = lower value 0.959 | locus YIR030C, strain dcg1, stronger effect = lower value 0.987 | locus YJL092W, strain hpr5, stronger effect = lower value 0.968 | locus YJL095W, strain BCK1, stronger effect = lower value 0.927 and 1.01 | locus YJL115W, strain asf1, stronger effect = lower value 0.996 | locus YJL134W, strain LCB3, stronger effect = lower value 1.01 | locus YJL154C, strain vps35, stronger effect = lower value 0.983 | locus YJL168C, strain set2, stronger effect = lower value 0.986 | locus YJL187C, strain SWE1 (second series), stronger effect = lower value 0.986 | locus YJR043C, strain POL32, stronger effect = lower value 0.97
active: locus YAL030W, strain snc1, stronger effect = lower value 0.884 | locus YBL061C, strain skt5, stronger effect = lower value 0.754 | locus YBR009C, strain hhf1, stronger effect = lower value 0.658 | locus YBR023C, strain chs3, stronger effect = lower value 0.7 | locus YBR231C, strain swc5, stronger effect = lower value 0.862 | locus YBR279W, strain paf1, stronger effect = lower value 0.907 | locus YCL011C, strain gbp2, stronger effect = lower value 0.811 | locus YCL016C, strain dcc1, stronger effect = lower value 0.859 | locus YDL005C, strain med2, stronger effect = lower value 0.848 | locus YDL192W, strain arf1, stronger effect = lower value 0.872 | locus YDR137W, strain rgp1, stronger effect = lower value 0.67 | locus YDR159W, strain sac3, stronger effect = lower value 0.603 | locus YDR195W, strain ref2 0.318 | locus YDR297W, strain sur2, stronger effect = lower value 0.906 | locus YDR392W, strain spt3, stronger effect = lower value 0.301 | locus YEL003W, strain gim4, stronger effect = lower value 0.848 | locus YEL061C, strain CIN8 (second series), stronger effect = lower value 0.875 | locus YEL061C, strain CIN8, stronger effect = lower value 0.917 | locus YER015W, strain faa2, stronger effect = lower value 0.86 | locus YER016W, strain bim1, stronger effect = lower value 0.904 | locus YER111C, strain swi4, stronger effect = lower value 0.77 | locus YER155C, strain BEM2 (second series), stronger effect = lower value 0.74 | locus YER155C, strain BEM2, stronger effect = lower value 0.876 | locus YFR010W, strain ubp6, stronger effect = lower value 0.863 | locus YGL086W, strain mad1, stronger effect = lower value 0.911 | locus YGL173C, strain kem1, stronger effect = lower value 0.795 | locus YGL240W, strain doc1, stronger effect = lower value 0.805 | locus YGL253W, strain hxk2, stronger effect = lower value 0.897 | locus YHR027C, strain rpn1, stronger effect = lower value 0.888 | locus YHR142W, strain chs7, stronger effect = lower value 0.605 | locus YJL095W, strain BCK1 (second series), stronger effect = lower value 0.699 | locus YJL129C, strain trk1, stronger effect = lower value 0.859 | locus YJL164C, strain tpk1, stronger effect = lower value 0.753 | locus YJL166W, strain qcr8, stronger effect = lower value 0.669 | locus YJL187C, strain SWE1, stronger effect = lower value 0.833
